A short description of experiment [1]: TOX21_p53_BLA_p2_viability: Viability Assessment in the Tox21 HCT-116 p53 Agonism Beta-lactamase Assay, Phase 2 (AID 2283591).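 Note: compound exposure lasted 16 h at 37 °C; actives lower the ATP signal meaning cytotoxicity.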 The method in brief: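 HCT-116 p53-bla cells (4000/well) rested 5 h at 37C, then received compounds in DMSO (217-fold dilution) for 16 h at 37C, 5% CO2. After the CCF4 read, CellTiter-Glo was added; ATP luminescence was read after 30 min at room temperature.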

Experiment [2] concerns the target Cellular tumor antigen p53 (Homo sapiens) (UniProt P04637). Description: TOX21_p53_BLA_p2_ratio: Tox21 HCT-116 p53 Agonism Beta-lactamase Assay, Ratio, Phase 2 (AID 2283592). In short, it runs like this: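 Read-out is the blue/green (460/530 nm, 405 nm excitation) ratio after 2 h CCF4-AM loading, fitted as gain versus DMSO. Compounds, pinned at 217-fold dilution from DMSO stocks, stayed 16 h on HCT-116 beta-lactamase reporter cells seeded 5 h earlier.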

Experiment [3] is described as follows: TOX21_p53_BLA_p3_viability: Viability Assessment in the Tox21 HCT-116 p53 Agonism Beta-lactamase Assay, Phase 3 (AID 2283593).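 Note: cells exposed to compound for 16 h before reading.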 The method in brief: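 HCT-116 cells (4000/well) rested 5 h at 37C, then got DMSO compounds by pin tool (217-fold dilution) for 16 h at 37C, 5% CO2. After the bla read, CellTiter-Glo was added and luminescence read at 30 min, room temperature.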

Experiment [4] can be described thus: TOX21_p53_BLA_p4_viability: Viability Assessment in the Tox21 HCT-116 p53 Agonism Beta-lactamase Assay, Phase 4 (AID 2283597).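 Note: hits lower the luminescence signal meaning cytotoxicity.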 The method in brief:
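Cytotoxicity as reduced cellular ATP (CellTiter-Glo luminescence, 30 min room temperature), measured in the same wells following the CCF4 FRET p53 reading. Human HCT-116 cells received compounds in DMSO (217-fold dilution) for 16 h.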

Experiment [5] can be described thus: TOX21_p53_BLA_p5_viability: Viability Assessment in the Tox21 HCT-116 p53 Agonism Beta-lactamase Assay, Phase 5 (AID 2283600). The method in brief: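 Viability came from CellTiter-Glo ATP luminescence, read after 30 min at room temperature. Before this, HCT-116 p53-bla cells (4000/well) had 16 hours of compound exposure at 37C, with DMSO stocks diluted 217-fold on transfer.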

Experiment [6] concerns the target Thyroid hormone receptor alpha (Rattus norvegicus) + Thyroid hormone receptor beta (Rattus norvegicus) (UniProt P18113+P63059). The experiment in a line: TOX21_TR_LUC_GH3_Antagonist_Followup: Tox21 GH3 Thyroid Hormone Receptor Antagonism Luciferase Follow-Up Assay (AID 2283942). In short, it runs like this: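 In a GH3 luciferase reporter line, test chemicals spanning 92 uM to 5nM final are co-incubated 24 h with 1.0 nM T3. Activity is expressed as relative luminescence units and analysed relative to DMSO.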

For experiment [7], the target named is THRA (gene 7067) (UniProt P10827). Description: TOX21_TRA_COA_Antagonist_Followup_ratio: Tox21 Thyroid Hormone Receptor alpha Antagonism through Coactivator Recruitment Follow-Up Assay, Ratio (AID 2283953). In short, it runs like this:
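We measured antagonism of T3-type coactivator recruitment using a TR-FRET ratio (emission 520 and 495 nm) between a Tb-labelled anti-GST antibody on TRα LBD (2.5 nM) and SRC-2 peptide (200 nM). Activity was scaled between DMSO and T3 wells.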

The target of experiment [8] is THRB (gene 7068) (UniProt P10828). Description: TOX21_TRB_COA_Antagonist_Followup_ratio: Tox21 Thyroid Hormone Receptor beta Antagonism through Coactivator Recruitment Follow-Up Assay, Ratio (AID 2283967). The method in brief:
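Coactivator (SRC-2) recruitment to purified GST-TRβ ligand-binding domain is monitored by terbium-to-fluorescein energy transfer, emission ratio 520:495 nm. DMSO wells define 0% and T3 wells 100% activity.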

Experiment [9] is described as follows: TOX21_TR_RXR_BLA_Antagonist_Followup_viability: Viability Assessment in the Tox21 Thyroid Hormone Receptor beta Retinoid X Receptor alpha (RXRa) Antagonism Beta-lactamase (BLA) Follow-Up Assay (AID 2283979). The method in brief:
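RXRa-UAS-bla HEK293T cells seeded 2,500/well in phenol red-free DMEM with 2% charcoal-stripped FBS, attached 5 h, then exposed to compounds at 11 concentrations in triplicate for 16 h at 37C/5% CO2. Viability read by CellTiter-Glo ATP luminescence; bidirectional fit versus DMSO.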

Experiment [10] deals with Cellular tumor antigen p53 (Homo sapiens) (UniProt P04637). Description: TOX21_p53_BLA_p4_ratio: Tox21 HCT-116 p53 Agonism Beta-lactamase Assay, Ratio, Phase 4 (AID 2283601). In short, it runs like this: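 HCT116 cells carrying an inducible beta-lactamase reporter were plated at 4000 cells/well, rested 5 h, then exposed to compounds in DMSO (217-fold dilution) for 16 h at 37C. CCF4-AM substrate was loaded 2 h at room temperature; 460/530 nm emission ratio scored gain-of-signal versus DMSO.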

The target is the same in experiment [11]. The experiment in a line: TOX21_p53_BLA_p5_ratio: Tox21 HCT-116 p53 Agonism Beta-lactamase Assay, Ratio, Phase 5 (AID 2283599). In short, it runs like this: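 HCT-116 cells carrying a p53-inducible beta-lactamase reporter were seeded at 4000 cells/well and dosed after 5 h with compound in DMSO (217-fold dilution). After 16 h at 37C, CCF4-AM substrate was added for 2 h, and the 460/530 nm emission ratio was scored as gain-of-signal versus DMSO.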

Results filed as inconclusive are left out. Active and inactive are the calls of the source. Rule for the calls: active = hit-call score of the fitted dose curve at least 0.9, where 1 is the maximum; inconclusive = response in the unintended direction; inactive = score below 0.9.

Broadly, the AC50 is the midpoint of the concentration-response curve, whichever way the signal moves.

Sequence of Cellular tumor antigen p53 (Homo sapiens) (P04637 whole entry, looked up): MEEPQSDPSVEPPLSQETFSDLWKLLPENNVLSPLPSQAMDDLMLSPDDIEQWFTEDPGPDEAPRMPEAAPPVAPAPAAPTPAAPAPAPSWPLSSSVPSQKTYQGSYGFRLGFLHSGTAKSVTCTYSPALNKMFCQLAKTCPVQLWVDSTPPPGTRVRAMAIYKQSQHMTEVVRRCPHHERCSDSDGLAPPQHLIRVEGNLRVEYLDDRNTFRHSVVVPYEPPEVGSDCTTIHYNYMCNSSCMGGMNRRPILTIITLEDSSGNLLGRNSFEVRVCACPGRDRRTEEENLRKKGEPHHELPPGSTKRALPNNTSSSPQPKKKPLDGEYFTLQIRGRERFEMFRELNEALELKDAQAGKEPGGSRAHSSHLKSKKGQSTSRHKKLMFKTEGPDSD
Sequence of THRA (gene 7067) (P10827 whole entry, looked up, the tested form may be a part): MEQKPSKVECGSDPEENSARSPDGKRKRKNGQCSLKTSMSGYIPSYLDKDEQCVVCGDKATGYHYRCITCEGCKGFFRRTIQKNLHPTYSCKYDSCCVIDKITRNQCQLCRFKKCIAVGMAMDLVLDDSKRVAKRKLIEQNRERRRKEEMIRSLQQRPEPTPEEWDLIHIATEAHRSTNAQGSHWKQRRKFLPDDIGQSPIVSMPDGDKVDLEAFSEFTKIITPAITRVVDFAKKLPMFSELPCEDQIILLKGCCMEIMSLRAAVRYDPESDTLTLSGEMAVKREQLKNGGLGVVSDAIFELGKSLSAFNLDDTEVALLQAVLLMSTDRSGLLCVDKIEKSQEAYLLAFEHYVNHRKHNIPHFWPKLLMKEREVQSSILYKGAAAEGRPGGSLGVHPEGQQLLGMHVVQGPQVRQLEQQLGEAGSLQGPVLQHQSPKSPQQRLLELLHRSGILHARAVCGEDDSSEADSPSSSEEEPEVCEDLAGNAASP
Sequence of THRB (gene 7068) (P10828 whole entry, looked up, the tested form may be a part): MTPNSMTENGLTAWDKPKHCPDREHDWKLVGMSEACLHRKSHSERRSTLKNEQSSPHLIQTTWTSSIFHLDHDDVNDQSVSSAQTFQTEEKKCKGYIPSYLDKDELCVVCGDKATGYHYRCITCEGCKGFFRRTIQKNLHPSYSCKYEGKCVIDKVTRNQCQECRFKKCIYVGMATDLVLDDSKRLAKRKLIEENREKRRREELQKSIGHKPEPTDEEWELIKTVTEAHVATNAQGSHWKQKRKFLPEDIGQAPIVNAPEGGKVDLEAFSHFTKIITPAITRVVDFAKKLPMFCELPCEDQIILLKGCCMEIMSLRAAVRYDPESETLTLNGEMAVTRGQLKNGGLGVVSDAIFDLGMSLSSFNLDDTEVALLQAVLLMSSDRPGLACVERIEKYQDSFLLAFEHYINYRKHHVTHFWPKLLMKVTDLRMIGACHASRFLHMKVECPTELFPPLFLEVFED

On to `CC(=O)[C@H]1CC[C@H]2[C@@H]3C=CC4=CC(=O)CC[C@@]4(C)[C@@H]3CC[C@]12C`, for which the compound was classed as inactive in experiment [1], in [2], in [3], in experiment [4], in experiment [5] and in [6]. Moreover, the outcome in experiment [7], in [8] and in experiment [9] was inactive.
Turning to `CCN1CCN(c2cc(-c3ccc(F)cc3)c3c(n2)CCCCCC3)CC1`, the compound was classed as inactive in experiment [1], in [2], in experiment [3], in experiment [4], in experiment [5] and in [10].
On to `CC(C(O)c1ccccc1)N(C)CCOC(c1ccccc1)c1ccccc1` (centres undefined), for which the result in experiment [1], in [2], in experiment [3] and in experiment [5] was inactive. Besides, in experiment [4], the AC50 was 42.2 µM (active).
Turning to `CC[C@H]1OC(=O)[C@H](C)[C@@H](O[C@H]2C[C@@](C)(OC)[C@@H](O)[C@H](C)O2)[C@H](C)[C@@H](O[C@@H]2O[C@H](C)C[C@H](N(C)C)[C@H]2O)[C@](C)(O)C[C@@H](C)CN(C)[C@H](C)[C@@H](O)[C@]1(C)O`, the result in [1], in [2], in experiment [3], in experiment [4], in [5] and in experiment [10] was inactive.
`Cc1cc(-c2ccccc2)nnc1NCCN1CCOCC1`: the call in experiment [1], in [2], in experiment [3] and in experiment [11] was inactive.
Regarding `CC(C)CCCCCCN`, the compound was called inactive in [1], in experiment [2], in experiment [3], in experiment [4] and in experiment [5].
As to `CO[Si](OC)(OC)OC`, the call in experiment [1], in [2], in experiment [3] and in experiment [11] was inactive.

The values above are taken from PubChem BioAssay (EPA / NIEHS).
